Assay outcomes as filed in PubChem BioAssay.
CHOP inh: CHOP inhibition in unfolded protein response | CHO-K1 CHOP-promoter luciferase, tunicamycin-induced, 15-18 h | inhibition, % at 10 µM | actives 3.8% (n = 220,000);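 active means compounds that reduced the stress-induced luciferase reporter signal by more than about 70% of percent inhibition, limit read from the data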;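 further: 0% = tunicamycin plus vehicle and 100% = wells without tunicamycin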
Lmaj promast: reduces viability of Leishmania major promastigotes; actives 9% (n = 200,000); inhibition, % at 10 µM; resazurin fluorescence viability; in the data active means inhibition above about 50%;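 further: promastigotes grown with compound for 44 hours at 28 °C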
WT yeast gro inh: growth inhibition of WT yeast, mitochondrial fusion screen | mitochondrial fusion phenotypic screen, WT strain | inhibition, % at 10 µM | actives 2.1% (n = 190,000); in the data active means inhibition above about 58%; tested in S. cerevisiae
Arbovirus inh: arbovirus infection inhibition; inhibition, % at 10 µM; arbovirus infection cell-based antiviral screen; actives 0.37% (n = 200,000); AID 1251; in the data active means inhibition above about 30%
* marks the source's active call; other numbers are inactive results. Compounds with a hit are over-represented: about 12% of the library has one in this group of screens.

`COc1cccc(NC(=O)N2CCN(c3cccc(C)c3C)CC2)c1` gave CHOP inh 22, Lmaj promast 81*, WT yeast gro inh 35 and Arbovirus inh -26.
CC1Oc2ccccc2C=C1/C=N/Nc1ccc(C(=O)O)cc1 (centres undefined) was read as CHOP inh 1.
CCOC(=O)c1ccc(NC(=O)c2nc[nH]c2C(=O)N[C@@H](CC(C)C)C(=O)OCc2ccccc2)cc1 was read as CHOP inh -23.
Screening Cc1ccc(S(=O)(=O)c2c(N)n(/N=C/c3ccco3)c3nc4ccccc4nc23)cc1 returned CHOP inh 36, Lmaj promast 59*, WT yeast gro inh 6 and Arbovirus inh -17.
`CCc1ccc(N(C(=O)c2ccco2)C(C(=O)NC2CCCC2)c2ccco2)cc1` (centres undefined) gave CHOP inh -1, Lmaj promast 18, WT yeast gro inh -7 and Arbovirus inh -3.
`CCn1cc(C(=O)N2CCN(c3cccc(Cl)c3)CC2)c2cc(OC)c(OC)cc2c1=O` gave CHOP inh 43, Lmaj promast 92*, WT yeast gro inh -10 and Arbovirus inh 0.
For COc1cc(/C=C/C(=O)OCC(=O)NCC2CCCO2)ccc1OCC#N (centres undefined) the results were CHOP inh 25, Lmaj promast -6, WT yeast gro inh 11 and Arbovirus inh 2.
COC(=O)c1ccccc1NC(=O)NCc1c(C)nn(C)c1C was read as CHOP inh 1, Lmaj promast 0, WT yeast gro inh -4 and Arbovirus inh -9.
`Cn1cc(CN2CCC(C(O)c3cccs3)CC2)c(-c2cccc(Cl)c2)n1` (centres undefined) gave CHOP inh 34, Lmaj promast -1, WT yeast gro inh 6 and Arbovirus inh -17.
O=C(NCc1cccc(F)c1)c1ccc(N2C(=O)Cn3c(cc4sccc43)C2=O)cc1 was read as CHOP inh 12, Lmaj promast 61*, WT yeast gro inh 5 and Arbovirus inh -6.
`CC(C)(C)C(=O)Nc1ccnc(-c2cccnc2)n1` gave CHOP inh 1, Lmaj promast -4, WT yeast gro inh 73* and Arbovirus inh 4.
`CO/N=C/NC(=O)NOCc1ncc(C(F)(F)F)cc1Cl` gave CHOP inh 12, Lmaj promast -5, WT yeast gro inh -21 and Arbovirus inh 3.
`Cc1cc(N2CCCCC2)n2nc(C)c(-c3ccccc3)c2n1` gave CHOP inh 49, Lmaj promast 8, WT yeast gro inh 5 and Arbovirus inh -3.
Screening O=C(Nc1ccccc1Oc1ccccc1)c1cc([N+](=O)[O-])ccc1Cl returned CHOP inh -8, Lmaj promast 17, WT yeast gro inh 76* and Arbovirus inh 6.
Cc1cc2n(n1)C(c1ccc(O)cc1)Nc1ccccc1-2 (centres undefined) was read as CHOP inh 33, Lmaj promast 3, WT yeast gro inh 36 and Arbovirus inh 6.
For O=C(NCc1cccnc1)C(=O)NCC(c1ccco1)N1CCN(c2ccccc2)CC1 (centres undefined) the results were CHOP inh -7, Lmaj promast 52*, WT yeast gro inh 2 and Arbovirus inh 5.
Screening Cc1ccc(S(=O)(=O)N2C(=O)/C(=C3\SC(=S)NC3=O)c3ccccc32)cc1 returned CHOP inh 10.
Screening CCN(CC)CCNC(=O)/C(=C/c1cn(C)c2ccccc12)NC(=O)c1ccc(OC)c(OC)c1 returned CHOP inh 4.
Screening OC(CNCc1ccccc1)Cn1ccc2ccccc21 (centres undefined) returned CHOP inh 37, Lmaj promast 96*, WT yeast gro inh 11 and Arbovirus inh 1.
For O=C(Nc1ccc(N2CCCCC2)cc1)c1ccccn1 the results were CHOP inh 94*, Lmaj promast -2, WT yeast gro inh 61* and Arbovirus inh -8.
C1CCN=C(Nc2nc3c(s2)CCCC3)CC1 was read as CHOP inh 7, Lmaj promast 4, WT yeast gro inh 62* and Arbovirus inh 8.
`Cc1cc(C)c(C)c(OCCOCCN2CCOCC2)c1` gave CHOP inh -8, Lmaj promast 55*, WT yeast gro inh -3 and Arbovirus inh -2.
Screening COC(=O)c1ccc(COc2ccccc2/C=C(\C#N)C(=O)Nc2ccc(C)cc2C)cc1 returned CHOP inh -3, Lmaj promast 10, WT yeast gro inh -4 and Arbovirus inh -5.
Screening O=C(Nc1cc(C(F)(F)F)ccc1N1CCOCC1)C1Cc2ccccc2CN1C(=O)c1ccco1 (centres undefined) returned CHOP inh 72*, Lmaj promast 49, WT yeast gro inh 0 and Arbovirus inh 4.
CC(C)NCCCCOc1ccccc1-c1ccccc1 was read as CHOP inh 13, Lmaj promast 98*, WT yeast gro inh 2 and Arbovirus inh -24.
`COc1nc(N/N=C/c2cc3c(cc2Br)OCO3)nc(N2CCOCC2)n1` gave CHOP inh -10, Lmaj promast 11, WT yeast gro inh 12 and Arbovirus inh -11.
`c1ccc2c(c1)C(=Nn1cnnc1)c1ccccc1-2` gave CHOP inh 12, Lmaj promast 14, WT yeast gro inh 14 and Arbovirus inh 5.
CCC(CC)NC(=O)COC(=O)c1ccc(OCC(=O)Nc2ccccc2OC)c(OC)c1 was read as CHOP inh 82*, Lmaj promast -2, WT yeast gro inh -4 and Arbovirus inh 4.
`Cn1cc(C(=O)NCc2ccc(F)cc2)c(=O)c2cc(S(=O)(=O)N3CCCCC3)ccc21` gave CHOP inh 24, Lmaj promast 20, WT yeast gro inh 0 and Arbovirus inh -1.
CCOC(=O)C1(CCOc2ccccc2)CCN(Cc2ccc(CO)o2)CC1 was read as CHOP inh 39, Lmaj promast 62*, WT yeast gro inh -10 and Arbovirus inh -10.
Screening O=C(CCCCl)NC(=S)Nc1cc(C(F)(F)F)ccc1N1CCOCC1 returned CHOP inh 81*, Lmaj promast -2, WT yeast gro inh 8 and Arbovirus inh 10.
For C=CCNc1nc(N)c(C(=C(C#N)C#N)c2ccc(Br)cc2)s1 the results were CHOP inh 81*, Lmaj promast 20, WT yeast gro inh -6 and Arbovirus inh 2.
Screening CC(=O)NC/C(C)=N\Nc1ccc([N+](=O)[O-])cc1 returned CHOP inh 11, Lmaj promast 63*, WT yeast gro inh 78* and Arbovirus inh -22.
For Cc1ccc(CNc2nc3ccccc3s2)s1 the results were CHOP inh 74*, Lmaj promast 1, WT yeast gro inh -6 and Arbovirus inh -7.
Screening O=C(CCN1CCN(CCO)CC1)Nc1ccc(OCc2ccccc2)cc1 returned CHOP inh 2, Lmaj promast 61*, WT yeast gro inh -17 and Arbovirus inh -11.
Screening NC(=O)COn1c(SCC(N)=O)nc2ccccc2c1=O returned CHOP inh -15.
For O=C(Nc1ccccc1)c1cccc(=O)o1 the results were CHOP inh 3.
